Measured values: PubChem BioAssay AID2685 (National Center for Advancing Translational Sciences (NCATS), 2010)
In all, about 320,000 compounds went through this assay and about 2,100 (0.66%) were called active. Another 53% or so got no clear call; they are omitted. The call rests on the fitted dose curve; in most records, active means well fitted inhibition curve with a large enough effect in the signal ratio, with a control signal flat (not every such curve was filed as active); inconclusive means small, poorly fitted or top-dose-only effect, or effect the other way, or a change in a side signal; inactive means flat fitted curve, though single readings scatter; the % refers to the signal ratio. Many of the other results were omitted from the sample, so actives are more common in it than they were.

experiment: qHTS Assay for Lipid Storage Modulators in Drosophila S3 Cells; details: BODIPY lipid droplet fluorescence, 18-24 h, cells fed with added oleic acid; cell number change: measured here: cell count max response; series mostly up to 46.1 µM; lipid storage change, negative = inhibition: at the top concentration;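 on cell number change: cells counted by Cell Tracker Red CMTPX staining in the red channel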; on lipid storage change, negative = inhibition: on the % scale 0 is the no-effect control and ±100 the full control effect
Summary of the method: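 Drosophila S3 cells loaded with oleic acid (400 uM, as added) and compounds at several concentrations; lipid droplets imaged by 488-nm laser-scanning cytometry, 500–530 nm intensity and object ratio to cell channel. Percent activity normalized to 20 uM Triacsin C.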
Potency means the concentration at half of the fitted maximal effect.

SMILES | lipid storage change, negative = inhibition | outcome | cell number change [%] | Potency
COc1ccc(-c2nnc3ccc(SCC(=O)Nc4cc(C)on4)nn23)cc1 | 0.462% (inactive) | – | 8.27 | –
O=C(O)c1ccc(N/N=C2/CCCc3ccccc32)cc1 | 1.14% (inactive) | – | 24.2 | –
S=c1[nH]nc(CN2CCCCC2)n1Cc1ccccc1 | 17.3% (inactive) | – | -2.92 | –
Cc1ccccc1NC(=O)COC(=O)c1ccc(S(=O)(=O)N2CCCC2)cc1 | 9.1% (inactive) | – | 10.7 | –
O=C(O)CC(C(=O)Nc1ccc(Cl)c(Cl)c1)C1CCCO1 (stereo not given) | – | – | 12.1 | 20.6 µM (active)
Cc1c(CNC(=O)C2CC2)c(-n2cccc2)n(Cc2ccccc2)c1C | – | inactive | 18.9 | –
COc1ccc(OCCn2ccnc2)cc1 | – | inactive | -2.55 | –
COc1ccc(Cl)cc1NC(=S)NC(=O)c1ccco1 | 17.2% (inactive) | – | 1.24 | –
NC(=O)c1cc(-c2csc(-c3cccnc3)n2)ccc1O | – | – | 5 | 25.9 µM (active)
COC(c1ccccc1)c1nnc(CCC(=O)N2CCCCCCC2)o1 (stereo not given) | 11.6% (inactive) | – | 7.76 | –
Cc1cc(C)c(OCCCCN(C)Cc2ccccc2)c(C)c1 | – | – | -22 | 7.31 µM (active)
COc1ccc(NC(=O)c2cc3n(n2)C(C(F)(F)F)CC(c2ccc4c(c2)OCO4)N3)cc1OC (stereo not given) | – | – | -18.2 | 16.4 µM (active)
FC(F)(F)c1ccnc(N2CCN(Cc3cnc(-c4ccccc4)[nH]3)CC2)c1 | 8.54% (inactive) | – | 15 | –
COc1cccc(C2NC(=O)NC(C)=C2C(=O)Nc2cc(OC)ccc2OC)c1 (stereo not given) | 15.1% (inactive) | – | 10.2 | –
CC(=Nc1ccc(Br)cc1)c1sc2ccccc2c1O | – | inactive | – | –
COc1ccc(NS(=O)(=O)c2ccc(N)c(C(=O)O)c2)cc1 | – | – | 1.73 | 20.6 µM (active)
CC1CC(C)CN(S(=O)(=O)c2ccc(NC(=O)CN3C(=O)NC(C)(c4ccccc4)C3=O)cc2)C1 (stereo not given) | – | inactive | 3.59 | –
O=Cc1c(Cl)nc2ccccn12 | -10.1% (inactive) | – | -2.46 | –
COc1ccc(CNC(=O)c2ccc(Cl)c(S(=O)(=O)N3CCOCC3)c2)cc1OC | – | – | -21 | 1.64 µM (active)
COC(=O)c1cc(-c2ccc(Br)cc2)c2c(=O)n(C)c(=O)n(C)c2n1 | – | – | -16.2 | 20.6 µM (active)
CCN(c1ccccc1)S(=O)(=O)c1cc(C(=O)O)ccc1C | 14.4% (inactive) | – | -3.04 | –
Cc1cc(F)c(F)c(C(=O)N2C(C)CCCC2C)c1Cl (stereo not given) | -11.4% (inactive) | – | 0.056 | –

SMILES | lipid storage change, negative = inhibition | outcome | cell number change [%] | Potency
CCOc1cc(/C=N\NC(=O)OC)ccc1OC(=O)c1ccco1 | 5.55% (inactive) | – | 10.8 | –
O=C1CCCN1CCCNS(=O)(=O)c1ccc(F)c(F)c1 | -21.9% (inactive) | – | 3.84 | –
O=C(NC(C(=O)c1ccccc1)n1cnccc1=O)c1ccccc1 (stereo not given) | -5.22% (inactive) | – | -10.1 | –
COc1ccc(OC)c(NC(=O)CC(NCCC2=CCCCC2)C(=O)O)c1 (stereo not given) | – | – | 1.58 | 4.61 µM (active)
COc1cccc(NC(=S)Nc2cc(C(=O)O)ccc2N2CC3CC(C2)c2cccc(=O)n2C3)c1 (stereo not given) | -0.148% (inactive) | – | -20.1 | –
CN1C(=S)SC(N(O)C(=O)Nc2ccc(Cl)c(Cl)c2)C1(C)C (stereo not given) | -7.63% (inactive) | – | -15 | –
Cc1cc(S(=O)(=O)N2CCN(CC(=O)NCCc3cccs3)CC2)ccc1Br | – | – | -0.491 | 6.51 µM (active)
Cc1cccc(C(=O)NCCC(=O)NCc2ccccc2Cl)c1 | – | – | -17.5 | 1.84 µM (active)
CCOC(=O)C1(C)NC(c2ccc(O)cc2)C2C(=O)N(c3ccccc3)C(=O)C21 (stereo not given) | – | – | 13.7 | 20.6 µM (active)
Cc1ccc(OCC(O)CN2CCN(c3ccccc3)CC2)cc1 (stereo not given) | 15.5% (inactive) | – | -26.7 | –
O=C(COC(=O)c1ccccc1Nc1ccccc1)NCc1ccccc1Cl | -6.32% (inactive) | – | -4.27 | –
O=C(Nc1ccccc1Cl)c1ccccc1 | -0.566% (inactive) | – | 0.403 | –
O=C1NC(=O)C(CC(=O)N(Cc2ccco2)C2(C(=O)NC3CCCC3)CCCCC2)N1 (stereo not given) | – | inactive | – | –
CCOC(=O)c1cc2sc(C)cc2n1CC(=O)NCCc1ccccc1 | -3.61% (inactive) | – | 5.86 | –
CC(C)(C)C(=O)C1=C(O)C(=O)N(Cc2ccccc2)C1c1ccccc1F (stereo not given) | 19.2% (inactive) | – | 0.73 | –
O=C(/C=C\c1ccc2c(c1)OCO2)CC1(O)C(=O)Nc2ccccc21 (stereo not given) | 4.36% (inactive) | – | 10.9 | –
COc1ccc(CNC(=O)CN(Cc2ccc(Cl)cc2)S(C)(=O)=O)cc1 | 6.59% (inactive) | – | 15.2 | –
COc1ccc(Cl)cc1NS(=O)(=O)c1cccc(C(=O)NCC(c2ccco2)N(C)C)c1 (stereo not given) | – | inactive [at 0.369 µM] | – | –
COCCC(=O)NC12CC3CC(CC(C3)C1)C2 | – | inactive | -7.91 | –
CCc1cccc(NC(=O)CCCn2nc(CC)n3c(cc4occc43)c2=O)c1 | – | – | -27.3 | 20.6 µM (active)
COc1cccc(C(=O)OC2CCCN(C)C2)c1 (stereo not given) | – | – | -20.8 | 23.1 µM (active)
CN(C)CCOc1ccc(C(C)(C)c2ccccc2)cc1 | 13.9% (inactive) | – | 10.7 | –

SMILES | lipid storage change, negative = inhibition | outcome | cell number change [%] | Potency
O=C(Cc1ccc([N+](=O)[O-])cc1)NC(C(=O)O)C(O)c1cccc([N+](=O)[O-])c1 (stereo not given) | 19.1% (inactive) | – | -5.25 | –
Nc1nc(-c2ccccc2)nn1C(=O)c1ccco1 | -0.905% (inactive) | – | -9.73 | –
CN=C1S/C(=C\c2ccc(O)c(Br)c2)C(=O)N1C | – | inactive | -7.22 | –
CCC(C)NC(=O)CN1C(=O)C(CC)Sc2ccccc21 (stereo not given) | -2.81% (inactive) | – | -9.92 | –
O=C(C1=C[C@@H](C2CC2)C[C@@H](OCc2ccc(CO)cc2)O1)N1CCOCC1 | 17.1% (inactive) | – | -6.29 | –
Cc1cccc(NS(=O)(=O)c2cn(C)c(=O)n(C)c2=O)c1C | -26.7% (inactive) | – | 14.4 | –
CCOc1ccccc1NC(=O)Cn1c(=O)oc2cc(Cl)ccc21 | 6.22% (inactive) | – | 6.12 | –
O=C(O)CCN1C(=O)S/C(=C\c2cccnc2)C1=O | -6.97% (inactive) | – | 3.35 | –
CCN(CC)c1ccc(/C=C2/C(=O)ON=C2C)cc1 | – | – | -20.6 | 9.2 µM (active)
O=C(NCCCN=C1NS(=O)(=O)c2ccccc21)c1ccc(S(=O)(=O)N2CCCCC2)cc1 | – | – | -7.55 | 8.2 µM (active)
CSCCC(NS(=O)(=O)c1ccccc1F)C(=O)NNC(=O)c1csc(N2CCOCC2)n1 (stereo not given) | 27.4% [at 0.0737 µM] (inactive) | – | -7.74 | –
CCn1c(=O)c2ccccc2n(CC(=O)NCCC2=CCCCC2)c1=O | 3.41% (inactive) | – | 25.4 | –
CCOC(=O)Cc1csc(NC(=O)/C=C/c2ccccc2Cl)n1 | 12.2% (inactive) | – | -1.33 | –
CN1CCN(NC(=O)Nc2ccc(Br)cc2)CC1 | 2.95% (inactive) | – | – | –
Cn1nc(-c2ccccc2)cc1NC(=O)Nc1ccccc1F | -20.6% (inactive) | – | -4 | –
Cn1c(C(=O)O)cc2c(=O)n3ccccc3nc21 | – | inactive | 3.26 | –
Cc1ccc2nc(/C(C#N)=C/c3cn[nH]c3-c3ccc(F)cc3)[nH]c2c1 | – | inactive | -24.5 | –
O=C(CN1CCCCC1)N1CCCc2ccccc21 | – | inactive | 7.83 | –
O=C(NCc1nc2ccccc2[nH]1)C1=C[C@H](c2csc3ccccc23)C[C@H](OCc2ccc(CO)cc2)O1 | 14.1% (inactive) | – | 13.4 | –
O=[N+]([O-])/C(=C\Nc1ccc(F)cc1F)S(=O)(=O)c1ccccc1 | – | inactive | – | –
CSCC[C@H](NC(=O)Nc1cccc(C(F)(F)F)c1)C(=O)O | – | – | -1.65 | 14.6 µM (active)
Cc1ccccc1C(=O)Nc1cccc(-c2ccc3nncn3n2)c1 | -1.94% (inactive) | – | 10.3 | –

SMILES | lipid storage change, negative = inhibition | outcome | cell number change [%] | Potency
S=C(Nc1ccccn1)NC1CCCCC1 | 22.6% (inactive) | – | -4.33 | –
O=C(NC(Cc1ccccc1)C(=O)O)/C(=C\c1ccc(Cl)cc1)NC(=O)c1ccco1 (stereo not given) | – | – | – | 0.0411 µM (active)
Cc1ccc2sc(NC(=O)CN3C(=O)c4ccccc4C3=O)nc2c1C | 19.1% (inactive) | – | -0.832 | –
O=C(O)c1ccccc1C(=O)NCCCn1ccnc1 | – | inactive | 7.04 | –
NNC(=O)CC(=O)NC1(Cc2ccc(O)cc2)CCCCC1 | 21.8% (inactive) | – | 4.44 | –
CCOC(=O)N1CCC(NC(=O)c2ccc(CO)c(C(=O)NC3CCN(C(=O)OCC)CC3)c2)CC1 | 5.33% (inactive) | – | – | –
O=C(NCCO)C(=O)NCC1OCCCN1S(=O)(=O)c1cc(F)ccc1F (stereo not given) | – | inactive | 0.587 | –
O=S(=O)(NC1CCN(Cc2ccccc2)CC1)c1ccc(Cl)cc1 | – | inactive | -5.28 | –
O=C(NNC(=O)c1ccccc1F)c1ccc(Cl)c(S(=O)(=O)N2CCOCC2)c1 | 0.713% (inactive) | – | 4.79 | –
O=C(/C=C/c1cccc([N+](=O)[O-])c1)N1CCOCC1 | 11.4% (inactive) | – | – | –
N#Cc1nc(COc2ccc(Cl)cc2)oc1N1CCCC1 | – | – | -31 | 23.1 µM (active)
N#C/C(=C\c1c(N2CCCCCC2)nc2ccccn2c1=O)C(N)=O | 10.3% (inactive) | – | 22.6 | –
O=C(Nc1nc2c(F)cc(F)cc2s1)C1CCN(C(=O)c2ccc(F)cc2)CC1 | 25.4% (inactive) | – | 13.4 | –
Cc1cc(=O)n(C)c(=O)n1CCCCOc1cccc([N+](=O)[O-])c1 | 11.3% (inactive) | – | 11.9 | –
O=C(Nc1ccccc1C(=O)O)c1ccc(Cl)c(S(=O)(=O)N2CCOCC2)c1 | -15.9% (inactive) | – | -21 | –
Cc1cc(O)c(C(C)C)cc1NC1=NS(=O)(=O)c2ccccc21 | -22.4% (inactive) | – | -1.35 | –
CCOC(=O)c1[nH]c2cc(OC)c(OC)cc2c1NC(=O)c1nonc1C | – | inactive | -8.79 | –
CCCCC(O)(CCCC)C(=O)NN(C(=O)OC)c1ccccc1 | 8.53% (inactive) | – | 0.36 | –
Cc1ccccc1NC(=O)CCc1nnc2ccc(N3CCC4(CC3)OCCO4)nn12 | -6.37% (inactive) | – | 15.5 | –
COc1ccc(CNc2ncccn2)cc1OC | -2.64% (inactive) | – | 2.02 | –
COc1cccc(-c2cc(C(=O)NCC3CCCO3)c3ccccc3n2)c1 (stereo not given) | 23.6% (inactive) | – | – | –
